Data on 20 compounds can be found in PubChem BioAssay (Tox21).

Several values for one entry are separate records, joined by “and”; a condition that tells them apart may be missing. Equal values may be shown once. A number with no mark means an inactive call. Records with an inconclusive call do not appear. Activity calls are given as the source filed them. Unless noted, calls come from the whole dose curve; as a rule, active = well fitted curve in the direction sought with a large enough effect in the repeat runs; inconclusive = weak or mixed curves; inactive = no such curve, though single readings can be large; an effect the other way counts as inactive or inconclusive.

Experiment [1] can be described thus: qHTS assay for small molecules that induce genotoxicity in human embryonic kidney cells expressing luciferase-tagged ATAD5 (AID 651632). Note: nearly all actives have a fitted effect of over 15% in size. In short, it runs like this: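 HEK293T cells carrying a luciferase reporter tagged to ATAD5 were exposed to compound or DMSO vehicle for 16 hr at 37C, 5% CO2. Amplite was added, and after 30 min at room temperature luciferase activity was read as a marker of ATAD5 induction.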
(In general: Quantitative high-throughput screening tests each substance at several concentrations.)

A short description of experiment [2]: qHTS assay for small molecule agonists of the p53 signaling pathway - cell viability (AID 651633; calls by dose curve; note: nearly all actives have a fitted effect of over 30% in size; note: potency is the fitted concentration of half-maximal effect). In short, it runs like this:
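p53RE-bla cells were treated with compound for 16 hours at 37 C. Cytotoxicity was then measured as CellTiter-Glo luminescence after 30 min at room temperature.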

A short description of experiment [3]: qHTS assay for small molecules that induce genotoxicity in human embryonic kidney cells expressing luciferase-tagged ATAD5 - cell viability (AID 651634; calls by dose curve; note: nearly all actives have a fitted effect of over 25% in size; note: potency is the fitted concentration of half-maximal effect). In short, it runs like this:
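HEK293T cells expressing luciferase-tagged ATAD5 were exposed to compound or DMSO for 15.5 hr at 37C, 5% CO2. Viability was then read as live-cell protease activity by CellTiter-Fluor fluorescence after 30 min at 37C.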

Experiment [4] in a line: qHTS assay for small molecule disruptors of the mitochondrial membrane potential - cell viability (AID 720634; calls by dose curve; note: nearly all actives have a fitted effect of over 20% in size; note: potency is the fitted concentration of half-maximal effect). The gist of the method: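 HepG2 cells seeded overnight at 37 C, then exposed to compound or DMSO for 1 hr at 37 C, 5% CO2. m-MPI dye added, then CellTiter-Glo for 30 min at room temperature; viability read as ATP luminescence.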
Experiment [5] in a line: qHTS assay for small molecule disruptors of the mitochondrial membrane potential (AID 720635). Note: potency is the fitted concentration of half-maximal effect. The gist of the method:
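HepG2 cells exposed to compound 1 hr at 37C, then Mito-MPS dye 30 min. Ratio read of aggregate (540/590 nm) versus monomer (490/535 nm) fluorescence.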

The nature of experiment [6]: qHTS assay to test for compound auto fluorescence at 590 nm (red) in HepG2 cells (AID 720674). In short, it runs like this: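 Seeding: 2,000 HepG2 cells/well, MEM/10% FBS, overnight 37 C. Dosing: compound vs DMSO. Incubation: 1 hr, 37 C, 5% CO2. Read: fluorescence 540 ex/590 em, Rose Bengal sodium as red reference.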
Experiment [7] is described as follows: qHTS assay to test for compound auto fluorescence at 535 nm (green) in HepG2 cells (AID 720675).
The nature of experiment [8]: qHTS assay to test for compound auto fluorescence at 460 nm (blue) in HEK293 cells (AID 720678). Note: potency is the fitted concentration of half-maximal effect. The gist of the method:
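Blue-channel (Ex/Em 405/460 nm) intensity measured in HEK293 cultures after overnight compound exposure at 37C; signal expressed relative to triamterene. Cells plated 2,000 per well in 10% dialyzed FBS medium and allowed 4-5 hr to attach.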

Experiment [9] can be described thus: qHTS assay to test for compound auto fluorescence at 590 nm (red) in HEK293 cells (AID 720679). In short, it runs like this:
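Red-channel autofluorescence (Ex/Em 540/590 nm; Rose Bengal sodium reference) was measured after overnight 37C, 5% CO2 exposure of attached HEK293 cells, 2,000 per well in medium with 10% dialyzed FBS.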

Experiment [10] can be described thus: qHTS assay for small molecule agonists of the p53 signaling pathway (AID 651631; calls by dose curve; note: potency is the fitted concentration of half-maximal effect; nearly all actives have a fitted effect of over 15% in size). The gist of the method: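 Testing took place in human colorectal HCT-116 cells with stable p53RE-driven beta-lactamase. After 16 h of compound exposure at 37 °C, a FRET substrate was added and fluorescence recorded 2 h later.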
Tags give direction and shape of the fitted curve or compound fluorescence and quenching.

Turning to `CCCCCCCC[P+](CCCCCCCC)(CCCCCCCC)CCCCCCCC`, the Potency entry in experiment [1], in experiment [6], in experiment [7], in experiment [8] and in experiment [9] was “inactive” each time. Also, the Potency in experiment [2] is 12.1 µM (active); in experiment [3], 13.6 µM (active); in [4] it was 21.6 µM (active); in experiment [5] it was 0.0963 µM (active).

Consider `CCc1cc(SCc2sc(-c3ccc(C(F)(F)F)cc3)nc2CN2CCN(c3ccc(OC)cc3)CC2)ccc1OCC(=O)O`, for which the Potency result in [1], in experiment [4], in experiment [6], in experiment [7], in experiment [8] and in experiment [9] was “inactive” in each case. Moreover, the values for the Potency in [2], in experiment [3] and in [5] were 9.69 µM (active), 48.6 µM (active) and 19.3 µM (active), respectively.

With `CCCCCCCCCCCC[N+](C)(C)CCCCCCCCCCCC`, the Potency result in experiment [1], in experiment [6], in experiment [7], in experiment [8] and in [9] was “inactive” throughout. Also, the Potency is 54.5 µM (active) in experiment [2], 68.6 µM (active) in [3], 30.6 µM (active) in experiment [4] and 19.3 µM (active) in [5].

`CC[C@H]1O[C@]2(CC[C@@H]1C)C[C@@H]1C[C@@H](C/C=C(\C)C[C@@H](C)/C=C/C=C3\CO[C@@H]4[C@H](O)C(C)=C[C@@H](C(=O)O1)[C@]34O)O2`: the Potency entry in experiment [1], in experiment [6], in experiment [7], in experiment [8] and in experiment [9] was “inactive” in each case. For the same compound, the Potency is 12.1 µM (active) in experiment [2], 54 µM (active) in experiment [3], 68 µM (active) in [4] and 21.5 µM (active) in experiment [5].

Turning to `C[n+]1ccn(Cc2ccccc2)c1`, the Potency entry in experiment [1], in experiment [2], in experiment [3], in experiment [4], in experiment [5] and in experiment [6] was “inactive” throughout. The Potency entry in experiment [7], in experiment [8] and in experiment [9] was “inactive” in each case.

For the compound `Cc1cc(=O)oc2cc(N(C)C)ccc12`, the Potency in experiment [10] was 48.6 µM (active); in [8], 39.8 µM [fluorescent] (active). Also, the Potency result in experiment [2], in experiment [4], in [6], in experiment [7] and in experiment [9] was “inactive” each time.

For the compound `C[C@H]1[C@H]2CC[C@H]3[C@@H]4CC=C5C[C@@H](N(C)C)CC[C@]5(C)[C@H]4CC[C@]23CN1C`, the Potency entry in [1], in [2], in experiment [3], in [4], in experiment [5] and in [6] was “inactive” in each case. The Potency result in [7], in experiment [8] and in [9] was “inactive” each time.

In the case of `O=c1cccccc1O`, the Potency entry in experiment [1], in [2], in experiment [3], in [4], in experiment [6] and in experiment [7] was “inactive” each time. Also, the Potency result in experiment [8] and in [9] was “inactive” in each case. Also, in [5], the Potency was 3.93 µM (active).

Turning to `CCCCN1CCCC[C@H]1C(=O)Nc1c(C)cccc1C`, the Potency entry in [1], in experiment [2], in experiment [3], in experiment [4], in [6] and in [7] was “inactive” in each case. The Potency result in [8] and in experiment [9] was “inactive” in each case.

For the compound `CC1=NC(C)OC1C` (stereo not drawn), the Potency entry in experiment [1], in [2], in experiment [3], in experiment [4], in experiment [5] and in [6] was “inactive” throughout. The Potency entry in experiment [7], in experiment [8] and in experiment [9] was “inactive” throughout.

On to `Cc1ccc(-n2nc(C(C)(C)C)cc2NC(=O)Nc2ccc(OCCN3CCOCC3)c3ccccc23)cc1`, for which the Potency result in experiment [1], in experiment [2], in [3], in experiment [4], in [6] and in experiment [7] was “inactive” throughout. Besides, the Potency result in [8] and in experiment [9] was “inactive” throughout. Further, in experiment [5], the Potency is 18.8 µM (active).

Take `CC(NN)c1ccccc1` (stereo not drawn): the Potency result in experiment [1], in experiment [2], in experiment [3], in experiment [4], in experiment [5] and in experiment [6] was “inactive” throughout. The Potency result in [7], in [8] and in experiment [9] was “inactive” throughout.

In the case of `O=C1CCCc2c1cc1ccc3cccc4ccc2c1c34`, the Potency was 55.1 µM (active) in [10] and 8.74 µM (active) in experiment [5]. Moreover, the Potency entry in experiment [2], in experiment [3], in experiment [6], in experiment [7], in [8] and in experiment [9] was “inactive” each time.

For the compound `CCCCCCCC[N+](CCCCCCCC)(CCCCCCCC)CCCCCCCC`, the Potency result in [1], in experiment [6], in experiment [7], in experiment [8] and in [9] was “inactive” in each case. In addition, the Potency in [2] was 13.7 µM (active); in experiment [3], 30.6 µM (active); in [4] it was 27.3 µM (active); in [5], 0.0768 µM (active).

In the case of `CCCCC(CC)COP(=O)(O)OCC(CC)CCCC` (stereo not drawn), the Potency result in [1], in experiment [3], in experiment [4], in [6], in experiment [7] and in experiment [8] was “inactive” throughout. Besides, in experiment [9], the Potency entry was “inactive”. Also, the Potency in [2] was 61.3 µM (active) and 27.3 µM (active); in experiment [5], 68.7 µM (active).

For the compound `CCCCCCCCCCC=O`, the Potency entry in experiment [1], in experiment [2], in [3], in experiment [4], in [5] and in [6] was “inactive” each time. For the same compound, the Potency entry in [7], in experiment [8] and in experiment [9] was “inactive” in each case.

Consider `CCCCCCCCOc1ccccc1C(=O)Nc1ccc(C(=O)OCC[N+](C)(CC)CC)cc1`, for which the Potency result in [1], in [3], in [4], in experiment [6], in [7] and in experiment [8] was “inactive” in each case. In [9], the Potency result was “inactive”. For the same compound, the Potency in experiment [2] was 23.7 µM (active); in experiment [5] it was 31.2 µM (active).

Consider `CN(C)[C@@H]1C(=O)C(C(N)=O)=C(O)[C@@]2(O)C(=O)C3=C(O)c4c(O)ccc(Cl)c4[C@@H](O)[C@H]3C[C@@H]12`, for which the Potency entry in experiment [1], in [2], in [3], in [4], in experiment [5] and in [6] was “inactive” throughout. Besides, the Potency result in [7], in experiment [8] and in [9] was “inactive” each time.

`CCCN(CCC)C(=O)C(CCC(=O)OCCCN1CCN(CCOC(=O)Cc2c(C)n(C(=O)c3ccc(Cl)cc3)c3ccc(OC)cc23)CC1)NC(=O)c1ccccc1` (stereo not drawn): the Potency result in [1], in experiment [2], in [4], in experiment [6], in [7] and in experiment [8] was “inactive” in each case. Also, the Potency result in experiment [9] was “inactive”. The Potency in experiment [3] is 26.6 µM (active).

For `CCCCCCCCCCCCCCCCCC[N+](C)(C)C`, the Potency result in experiment [1], in experiment [6], in experiment [7], in experiment [8] and in [9] was “inactive” in each case. The Potency in experiment [2] and in experiment [3] was 61.3 µM (active) throughout.
